Reference: PMC7862700, “An all-to-all approach to the identification of sequence-specific readers for epigenetic DNA modifications on cytosine”

Experiments:
Test in all cases: DAPPL (digital affinity profiling via proximity ligation, sequencing); 10 mM Tris-HCl pH 7.5, 50 mM NaCl, 1 mM DTT, 4% glycerol, room temperature, 30 min; GST-TFs on glutathione beads, 16-mer random dsDNA library, 0.1% formaldehyde crosslink after washing; high values mean tight binding
Settings in all cases: protein: recombinant; tags: N-terminal GST; dsDNA, one strand shown
FLI1 = target: T1, FLI1 (Homo sapiens, UniProt Q01543 1-452)
T1 sequence: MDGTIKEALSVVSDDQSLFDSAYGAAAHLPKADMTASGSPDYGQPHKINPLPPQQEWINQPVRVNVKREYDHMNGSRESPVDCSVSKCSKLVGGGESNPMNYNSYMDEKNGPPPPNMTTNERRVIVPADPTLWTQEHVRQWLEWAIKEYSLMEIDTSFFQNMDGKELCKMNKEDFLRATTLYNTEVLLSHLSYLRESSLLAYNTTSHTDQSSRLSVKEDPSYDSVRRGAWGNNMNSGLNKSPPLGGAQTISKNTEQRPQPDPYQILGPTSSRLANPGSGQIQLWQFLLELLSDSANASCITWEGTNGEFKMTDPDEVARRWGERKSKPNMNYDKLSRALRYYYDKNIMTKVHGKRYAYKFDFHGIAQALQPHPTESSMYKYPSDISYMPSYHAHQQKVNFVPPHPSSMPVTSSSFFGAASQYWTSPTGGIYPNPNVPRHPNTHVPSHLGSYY
Method in brief: (§1)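 Binding signal is defined as a hexamer's read frequency for one factor over its frequency for the tag-only sample. To obtain reads, GST-fused human transcription factors were expressed in yeast, captured on glutathione beads, barcoded with DNA and pooled with that sample. Pools met 200 nmole of a 16-mer random double-stranded DNA library in Tris/NaCl/DTT/glycerol buffer for 30 min at room temperature before washing, 0.1% formaldehyde crosslinking, proximity ligation (BsaI/T4 ligase, 1 h, 37 °C), PCR and Illumina NextSeq500 sequencing.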

ELK1 = target: T2, ELK1 (Homo sapiens, UniProt P19419 1-428)
T2 sequence: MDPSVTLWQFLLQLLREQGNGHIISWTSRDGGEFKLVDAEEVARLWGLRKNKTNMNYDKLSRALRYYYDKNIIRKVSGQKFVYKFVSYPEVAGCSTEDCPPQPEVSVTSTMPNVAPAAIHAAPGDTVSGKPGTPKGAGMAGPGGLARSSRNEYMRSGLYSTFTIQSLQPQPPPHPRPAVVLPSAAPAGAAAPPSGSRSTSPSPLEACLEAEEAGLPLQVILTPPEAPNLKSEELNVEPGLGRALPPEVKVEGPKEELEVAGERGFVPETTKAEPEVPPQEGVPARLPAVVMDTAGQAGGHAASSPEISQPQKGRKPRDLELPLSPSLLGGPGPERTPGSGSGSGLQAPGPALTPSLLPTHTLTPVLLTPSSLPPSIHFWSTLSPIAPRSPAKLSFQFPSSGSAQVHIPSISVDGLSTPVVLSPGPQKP
Method in brief: as §1

GABPA = target: T3, GABPA (Homo sapiens, UniProt Q06546 1-454)
T3 sequence: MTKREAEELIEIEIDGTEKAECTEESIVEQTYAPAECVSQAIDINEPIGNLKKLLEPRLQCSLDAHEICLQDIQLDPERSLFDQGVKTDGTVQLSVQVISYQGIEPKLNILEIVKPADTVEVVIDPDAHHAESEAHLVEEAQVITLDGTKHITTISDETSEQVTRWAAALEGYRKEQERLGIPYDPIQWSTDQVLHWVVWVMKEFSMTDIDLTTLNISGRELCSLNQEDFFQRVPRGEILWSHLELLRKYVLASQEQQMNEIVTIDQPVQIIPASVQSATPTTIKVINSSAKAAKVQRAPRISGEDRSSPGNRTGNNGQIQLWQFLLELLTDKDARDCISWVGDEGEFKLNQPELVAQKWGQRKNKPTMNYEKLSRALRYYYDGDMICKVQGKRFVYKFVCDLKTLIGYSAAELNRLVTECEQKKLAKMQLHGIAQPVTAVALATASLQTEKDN
Method in brief: as §1

ERG = target: T4, ERG (Homo sapiens, UniProt P11308 1-479)
T4 sequence: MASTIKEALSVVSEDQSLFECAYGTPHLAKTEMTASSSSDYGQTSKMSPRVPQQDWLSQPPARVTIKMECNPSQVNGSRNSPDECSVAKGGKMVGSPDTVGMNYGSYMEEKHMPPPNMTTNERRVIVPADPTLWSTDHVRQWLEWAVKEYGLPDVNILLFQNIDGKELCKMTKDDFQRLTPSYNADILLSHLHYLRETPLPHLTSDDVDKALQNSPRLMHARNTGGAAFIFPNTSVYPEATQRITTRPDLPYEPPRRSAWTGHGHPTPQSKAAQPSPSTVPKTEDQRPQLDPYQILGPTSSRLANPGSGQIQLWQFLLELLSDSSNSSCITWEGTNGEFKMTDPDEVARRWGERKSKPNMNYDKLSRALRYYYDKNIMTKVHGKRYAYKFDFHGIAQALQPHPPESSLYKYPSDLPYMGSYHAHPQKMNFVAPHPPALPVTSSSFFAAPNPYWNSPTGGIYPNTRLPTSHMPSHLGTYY
Method in brief: as §1

ELF1 = ELF1 (Homo sapiens, UniProt P32519 1-619)
ELF1, sequence (P32519 whole entry): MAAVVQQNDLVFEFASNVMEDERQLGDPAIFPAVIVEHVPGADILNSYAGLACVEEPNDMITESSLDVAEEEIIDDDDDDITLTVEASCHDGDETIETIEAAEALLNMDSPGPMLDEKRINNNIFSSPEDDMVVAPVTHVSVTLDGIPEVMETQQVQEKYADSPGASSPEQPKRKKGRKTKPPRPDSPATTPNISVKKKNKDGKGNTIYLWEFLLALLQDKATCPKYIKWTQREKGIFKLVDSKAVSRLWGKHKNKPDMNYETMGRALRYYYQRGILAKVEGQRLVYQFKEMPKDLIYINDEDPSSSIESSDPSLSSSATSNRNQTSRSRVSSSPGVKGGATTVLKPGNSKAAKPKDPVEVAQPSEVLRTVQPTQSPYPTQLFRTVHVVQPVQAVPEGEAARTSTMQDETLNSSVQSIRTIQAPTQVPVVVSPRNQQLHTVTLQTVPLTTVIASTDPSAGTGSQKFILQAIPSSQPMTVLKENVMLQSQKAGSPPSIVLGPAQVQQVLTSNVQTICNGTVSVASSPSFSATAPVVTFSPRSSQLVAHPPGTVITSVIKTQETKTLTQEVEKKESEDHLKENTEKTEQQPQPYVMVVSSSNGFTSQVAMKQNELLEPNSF
Method in brief: as §1

EHF = target: T5, EHF (Homo sapiens, UniProt Q9NZC4 1-300)
T5 sequence: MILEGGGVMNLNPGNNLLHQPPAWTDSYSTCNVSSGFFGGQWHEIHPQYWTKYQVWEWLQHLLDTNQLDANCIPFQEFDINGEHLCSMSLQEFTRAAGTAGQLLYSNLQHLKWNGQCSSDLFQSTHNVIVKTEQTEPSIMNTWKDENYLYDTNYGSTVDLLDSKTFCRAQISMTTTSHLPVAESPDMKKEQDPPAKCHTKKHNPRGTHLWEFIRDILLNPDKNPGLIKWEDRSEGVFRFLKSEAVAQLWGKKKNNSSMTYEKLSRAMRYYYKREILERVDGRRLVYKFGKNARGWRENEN
Method in brief: as §1

SPI1 = SPI1 (Homo sapiens, UniProt P17947 1-270)
Method in brief: as §1

SPIB = SPIB (Homo sapiens, UniProt Q01892 1-262)
SPIB, sequence (Q01892 whole entry): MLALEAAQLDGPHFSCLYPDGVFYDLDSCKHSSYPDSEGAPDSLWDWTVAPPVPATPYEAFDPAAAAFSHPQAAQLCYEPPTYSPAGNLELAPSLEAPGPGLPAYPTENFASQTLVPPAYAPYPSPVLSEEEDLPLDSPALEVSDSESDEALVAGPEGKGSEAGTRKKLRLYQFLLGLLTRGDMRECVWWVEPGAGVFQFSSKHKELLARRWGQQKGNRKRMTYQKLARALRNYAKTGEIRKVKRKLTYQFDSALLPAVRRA
Method in brief: as §1

ELK3 = target: T6, ELK3 (Homo sapiens, UniProt P41970 1-407)
T6 sequence: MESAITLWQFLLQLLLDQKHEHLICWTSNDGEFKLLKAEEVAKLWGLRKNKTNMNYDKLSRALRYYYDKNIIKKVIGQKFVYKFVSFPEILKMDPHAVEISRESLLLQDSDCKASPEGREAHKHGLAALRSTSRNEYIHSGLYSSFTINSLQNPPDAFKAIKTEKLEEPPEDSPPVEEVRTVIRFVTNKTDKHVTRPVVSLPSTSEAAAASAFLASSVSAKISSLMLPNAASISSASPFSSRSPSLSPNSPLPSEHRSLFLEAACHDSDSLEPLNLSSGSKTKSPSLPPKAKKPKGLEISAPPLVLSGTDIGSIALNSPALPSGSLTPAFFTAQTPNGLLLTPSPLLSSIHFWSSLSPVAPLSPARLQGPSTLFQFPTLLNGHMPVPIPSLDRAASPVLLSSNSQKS
Method in brief: as §1

FEV = target: T7, FEV (Homo sapiens, UniProt Q99581 1-238)
T7 sequence: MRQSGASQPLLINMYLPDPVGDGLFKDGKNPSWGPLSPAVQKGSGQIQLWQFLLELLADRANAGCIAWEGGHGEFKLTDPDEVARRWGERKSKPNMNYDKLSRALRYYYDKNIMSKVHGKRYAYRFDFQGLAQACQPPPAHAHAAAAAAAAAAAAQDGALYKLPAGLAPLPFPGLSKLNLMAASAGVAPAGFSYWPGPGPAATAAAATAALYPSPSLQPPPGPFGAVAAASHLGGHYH
Method in brief: as §1

ETV5 = ETV5 (Homo sapiens, UniProt P41161 1-510)
ETV5, sequence (P41161 whole entry): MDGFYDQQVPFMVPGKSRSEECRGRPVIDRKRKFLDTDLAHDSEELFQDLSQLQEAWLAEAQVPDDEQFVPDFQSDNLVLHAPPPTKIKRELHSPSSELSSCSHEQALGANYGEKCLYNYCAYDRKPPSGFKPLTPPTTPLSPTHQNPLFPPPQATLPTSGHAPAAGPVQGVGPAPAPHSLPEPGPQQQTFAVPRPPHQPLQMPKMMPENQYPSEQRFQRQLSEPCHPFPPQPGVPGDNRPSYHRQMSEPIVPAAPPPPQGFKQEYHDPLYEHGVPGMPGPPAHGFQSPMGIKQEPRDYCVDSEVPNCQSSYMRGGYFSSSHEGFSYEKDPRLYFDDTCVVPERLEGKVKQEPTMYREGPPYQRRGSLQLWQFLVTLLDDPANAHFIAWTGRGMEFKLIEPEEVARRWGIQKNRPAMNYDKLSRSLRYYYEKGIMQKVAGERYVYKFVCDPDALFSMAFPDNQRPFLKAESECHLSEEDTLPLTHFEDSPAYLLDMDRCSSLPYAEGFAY
Method in brief: as §1

ELF4 = ELF4 (Homo sapiens, UniProt Q99607 1-663)
ELF4, sequence (Q99607 whole entry): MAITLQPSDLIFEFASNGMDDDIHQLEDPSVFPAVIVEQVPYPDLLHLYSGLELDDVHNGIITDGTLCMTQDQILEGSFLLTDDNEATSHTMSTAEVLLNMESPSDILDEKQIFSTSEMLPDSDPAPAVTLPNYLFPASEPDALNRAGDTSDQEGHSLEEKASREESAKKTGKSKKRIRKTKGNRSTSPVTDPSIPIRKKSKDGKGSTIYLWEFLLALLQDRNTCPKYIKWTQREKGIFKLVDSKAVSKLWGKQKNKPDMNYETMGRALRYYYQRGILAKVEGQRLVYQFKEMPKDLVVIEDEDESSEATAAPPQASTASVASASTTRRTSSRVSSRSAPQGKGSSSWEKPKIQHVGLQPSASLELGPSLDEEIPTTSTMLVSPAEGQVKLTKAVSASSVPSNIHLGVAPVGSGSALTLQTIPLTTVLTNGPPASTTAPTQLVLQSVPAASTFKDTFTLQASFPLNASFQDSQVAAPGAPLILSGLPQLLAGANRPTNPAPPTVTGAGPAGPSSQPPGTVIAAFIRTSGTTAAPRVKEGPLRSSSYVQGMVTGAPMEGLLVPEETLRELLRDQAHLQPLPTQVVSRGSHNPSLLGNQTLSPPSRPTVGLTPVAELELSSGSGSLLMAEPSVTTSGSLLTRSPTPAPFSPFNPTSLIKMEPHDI
Method in brief: as §1

ETV1 = ETV1 (Homo sapiens, UniProt P50549 1-477)
ETV1, sequence (P50549 whole entry): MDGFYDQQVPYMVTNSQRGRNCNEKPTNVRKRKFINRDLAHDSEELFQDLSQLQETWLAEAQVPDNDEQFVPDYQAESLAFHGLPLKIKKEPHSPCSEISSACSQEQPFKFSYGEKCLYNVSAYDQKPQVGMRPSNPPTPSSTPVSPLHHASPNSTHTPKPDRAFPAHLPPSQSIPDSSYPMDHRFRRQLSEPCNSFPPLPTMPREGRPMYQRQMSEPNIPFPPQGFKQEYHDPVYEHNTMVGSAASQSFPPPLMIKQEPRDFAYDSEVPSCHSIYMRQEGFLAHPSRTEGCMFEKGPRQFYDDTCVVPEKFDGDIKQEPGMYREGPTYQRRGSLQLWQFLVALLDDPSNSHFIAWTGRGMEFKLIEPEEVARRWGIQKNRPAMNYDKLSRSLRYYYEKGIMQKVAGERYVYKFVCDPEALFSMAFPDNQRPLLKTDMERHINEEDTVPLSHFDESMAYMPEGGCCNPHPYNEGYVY
Method in brief: as §1

ERF = target: T8, ERF (Homo sapiens, UniProt P50548 1-548)
T8 sequence: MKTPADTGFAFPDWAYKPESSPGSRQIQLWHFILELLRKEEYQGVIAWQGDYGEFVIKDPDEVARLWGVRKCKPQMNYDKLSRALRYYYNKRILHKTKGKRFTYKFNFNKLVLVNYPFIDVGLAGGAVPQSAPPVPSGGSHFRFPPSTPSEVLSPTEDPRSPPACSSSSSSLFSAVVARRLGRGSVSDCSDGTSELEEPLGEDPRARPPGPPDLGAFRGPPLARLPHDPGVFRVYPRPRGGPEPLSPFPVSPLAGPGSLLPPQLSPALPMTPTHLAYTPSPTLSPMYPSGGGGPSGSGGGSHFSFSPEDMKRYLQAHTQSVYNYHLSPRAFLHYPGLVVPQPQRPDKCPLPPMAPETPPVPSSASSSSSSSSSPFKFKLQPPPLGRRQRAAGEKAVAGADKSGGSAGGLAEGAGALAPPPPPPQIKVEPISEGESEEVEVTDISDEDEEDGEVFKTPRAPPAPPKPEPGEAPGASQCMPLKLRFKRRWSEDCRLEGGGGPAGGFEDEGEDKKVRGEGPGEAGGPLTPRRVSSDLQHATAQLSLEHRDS
Method in brief: as §1

ETV3L = target: T9, ETV3L (Homo sapiens, UniProt Q6ZN32 1-361)
T9 sequence: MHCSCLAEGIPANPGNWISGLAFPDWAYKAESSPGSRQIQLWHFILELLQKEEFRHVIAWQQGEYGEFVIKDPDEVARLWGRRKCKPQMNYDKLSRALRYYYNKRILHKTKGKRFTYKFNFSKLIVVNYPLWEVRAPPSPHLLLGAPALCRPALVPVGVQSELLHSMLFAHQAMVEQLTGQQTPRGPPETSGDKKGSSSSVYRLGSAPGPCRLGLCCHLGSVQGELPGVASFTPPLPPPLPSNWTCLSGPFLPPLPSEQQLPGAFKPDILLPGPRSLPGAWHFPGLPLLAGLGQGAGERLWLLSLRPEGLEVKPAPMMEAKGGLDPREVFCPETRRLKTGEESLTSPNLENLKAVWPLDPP
Method in brief: as §1

ETS2 = target: T10, ETS2 (Homo sapiens, UniProt P15036 1-469)
T10 sequence: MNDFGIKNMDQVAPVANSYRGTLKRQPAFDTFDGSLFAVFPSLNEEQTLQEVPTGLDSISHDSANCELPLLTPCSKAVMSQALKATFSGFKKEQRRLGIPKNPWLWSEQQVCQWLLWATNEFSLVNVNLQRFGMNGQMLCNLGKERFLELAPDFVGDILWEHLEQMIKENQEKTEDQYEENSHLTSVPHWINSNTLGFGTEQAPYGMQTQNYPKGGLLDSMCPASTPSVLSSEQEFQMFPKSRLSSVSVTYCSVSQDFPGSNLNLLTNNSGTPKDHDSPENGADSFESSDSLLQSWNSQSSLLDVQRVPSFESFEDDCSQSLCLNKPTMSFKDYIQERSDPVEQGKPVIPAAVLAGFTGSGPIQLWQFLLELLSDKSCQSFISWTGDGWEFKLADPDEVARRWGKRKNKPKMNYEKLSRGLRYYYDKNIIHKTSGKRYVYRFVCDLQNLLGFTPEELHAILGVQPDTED
Method in brief: as §1

SPDEF = target: T11, SPDEF (Homo sapiens, UniProt O95238 1-335)
T11 sequence: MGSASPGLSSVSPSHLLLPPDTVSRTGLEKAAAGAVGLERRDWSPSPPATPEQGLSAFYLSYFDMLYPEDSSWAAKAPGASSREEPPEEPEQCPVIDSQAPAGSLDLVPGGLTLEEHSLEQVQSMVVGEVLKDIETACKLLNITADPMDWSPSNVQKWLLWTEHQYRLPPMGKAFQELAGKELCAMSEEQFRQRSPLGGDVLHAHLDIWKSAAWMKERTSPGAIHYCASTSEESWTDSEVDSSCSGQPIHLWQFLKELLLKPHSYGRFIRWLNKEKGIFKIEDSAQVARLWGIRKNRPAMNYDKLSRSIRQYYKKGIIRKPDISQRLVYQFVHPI
Method in brief: as §1

ETV3 = target: T12, ETV3 (Homo sapiens, UniProt P41162-2 1-143)
T12 sequence: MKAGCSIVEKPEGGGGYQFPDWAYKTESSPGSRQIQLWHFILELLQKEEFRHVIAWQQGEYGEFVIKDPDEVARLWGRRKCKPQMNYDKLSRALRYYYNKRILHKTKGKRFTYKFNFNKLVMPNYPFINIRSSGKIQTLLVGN
Method in brief: as §1

ETV6 = ETV6 (Homo sapiens, UniProt P41212 1-452)
ETV6, sequence (P41212 whole entry): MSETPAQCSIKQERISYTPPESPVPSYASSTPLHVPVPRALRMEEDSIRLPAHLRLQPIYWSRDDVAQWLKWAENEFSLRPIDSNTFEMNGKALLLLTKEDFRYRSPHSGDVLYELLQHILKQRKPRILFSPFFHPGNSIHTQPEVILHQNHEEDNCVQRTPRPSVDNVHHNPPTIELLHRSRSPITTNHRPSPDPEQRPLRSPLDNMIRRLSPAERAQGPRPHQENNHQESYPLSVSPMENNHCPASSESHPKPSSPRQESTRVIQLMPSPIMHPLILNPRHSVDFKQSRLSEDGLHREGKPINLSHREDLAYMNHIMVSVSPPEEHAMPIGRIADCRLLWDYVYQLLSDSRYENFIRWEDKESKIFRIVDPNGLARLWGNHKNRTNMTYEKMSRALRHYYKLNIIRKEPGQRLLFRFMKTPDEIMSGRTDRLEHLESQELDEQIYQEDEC
Method in brief: as §1

ACGACC
binding signal (FLI1): 1.18 fold enrichment (6-mer frequency, TF over GST control)
binding signal (ELK1): 1.21 fold enrichment (6-mer frequency, TF over GST control)
binding signal (GABPA): 1.11 fold enrichment (6-mer frequency, TF over GST control)
binding signal (ERG): 1.1 fold enrichment (6-mer frequency, TF over GST control)
binding signal (ELF1): 1.21 fold enrichment (6-mer frequency, TF over GST control)
binding signal (EHF): 1.1 fold enrichment (6-mer frequency, TF over GST control)
binding signal (SPI1): 1.03 fold enrichment (6-mer frequency, TF over GST control)
binding signal (SPIB): 1.07 fold enrichment (6-mer frequency, TF over GST control)
binding signal (ELK3): 1.31 fold enrichment (6-mer frequency, TF over GST control)
binding signal (FEV): 1.22 fold enrichment (6-mer frequency, TF over GST control)
binding signal (ETV5): 1.17 fold enrichment (6-mer frequency, TF over GST control)
binding signal (ELF4): 1.26 fold enrichment (6-mer frequency, TF over GST control)
binding signal (ETV1): 1.2 fold enrichment (6-mer frequency, TF over GST control)
binding signal (ERF): 1.11 fold enrichment (6-mer frequency, TF over GST control)
binding signal (ETV3L): 1.18 fold enrichment (6-mer frequency, TF over GST control)
binding signal (ETS2): 1.15 fold enrichment (6-mer frequency, TF over GST control)
binding signal (SPDEF): 1.2 fold enrichment (6-mer frequency, TF over GST control)
binding signal (ETV3): 1.24 fold enrichment (6-mer frequency, TF over GST control)
binding signal (ETV6): 1.19 fold enrichment (6-mer frequency, TF over GST control)
